A selection: hits, their analogues and other compounds. The true share with any hit is near 3.7%.
VDR inhibitor: inhibitors of human vitamin D receptor. actives 0.93% (n = 400,000). P11473. AID 504847. VDR-SRC2-3 peptide fluorescence polarization, 2 h. Potency, µM, without a hit: max response, negative = inhibition, usual class: inhibitors; further: potency means the concentration at half of the fitted maximal effect; on the % scale 0 is the no-effect control and ±100 the full control effect
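The screen uses fluorescence polarization to detect compounds that interfere with recruitment of the SRC2-3 coactivator peptide to VDR; plates are read after 2 h at room temperature.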
FEN1 inh: inhibitors of human flap endonuclease 1; P39748; Recombinant FEN1 flap cleavage, fluorescence, 15 min; Potency, µM (titrated, usually from 114 µM), for the others: top-dose activity change, negative = inhibition, actives largely listed as inhibitors; actives 0.35% (n = 390,000); AID 588795; further: potency means the concentration at half of the fitted maximal effect; on the % scale 0 is the no-effect control and ±100 the full control effect; nearly all actives have a fitted effect of over 65% in size
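Steps: FEN1 (10 nM) dispensed; compound added by pin tool; 15 min at room temperature; substrate added to 50 nM final; reads at 0 min and 15 min; data normalized and fitted (four-parameter Hill).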
PI5P4K alpha inh: blocks human PI5P4K alpha kinase activity; max response, %; PI5P4Kalpha enzyme, ADP-Glo luminescence, 60 min; hits give low values; P48426; actives 1.2% (n = 330,000); AID 652105; active means max response of -50% or lower; inconclusive means between -30% and -50%; inactive means -30% or higher; further: value at the top dose of about 77 µM; on the % scale 0 is the no-effect control and ±100 the full control effect
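ADP-Glo luminescence end-point after a 60 min room-temperature kinase reaction. PI5P4Kalpha and substrate in HEPES pH 7.4 buffer with EGTA, 0.1% CHAPS and 5% DMSO; ATP at 5 microM final.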
WRN inhibitor: inhibitors of human WRN helicase; Q14191; actives 0.46% (n = 360,000); WRN helicase unwinding, fluorescent forked duplex, kinetic; Potency, µM (highest dose often 114 µM), for the others: at the top dose activity change, negative = inhibition, hits mostly inhibitors; further: potency means the concentration at half of the fitted maximal effect; on the % scale 0 is the no-effect control and ±100 the full control effect; nearly all actives have a fitted effect of over 55% in size
Target sequence (Q14191 whole entry, looked up): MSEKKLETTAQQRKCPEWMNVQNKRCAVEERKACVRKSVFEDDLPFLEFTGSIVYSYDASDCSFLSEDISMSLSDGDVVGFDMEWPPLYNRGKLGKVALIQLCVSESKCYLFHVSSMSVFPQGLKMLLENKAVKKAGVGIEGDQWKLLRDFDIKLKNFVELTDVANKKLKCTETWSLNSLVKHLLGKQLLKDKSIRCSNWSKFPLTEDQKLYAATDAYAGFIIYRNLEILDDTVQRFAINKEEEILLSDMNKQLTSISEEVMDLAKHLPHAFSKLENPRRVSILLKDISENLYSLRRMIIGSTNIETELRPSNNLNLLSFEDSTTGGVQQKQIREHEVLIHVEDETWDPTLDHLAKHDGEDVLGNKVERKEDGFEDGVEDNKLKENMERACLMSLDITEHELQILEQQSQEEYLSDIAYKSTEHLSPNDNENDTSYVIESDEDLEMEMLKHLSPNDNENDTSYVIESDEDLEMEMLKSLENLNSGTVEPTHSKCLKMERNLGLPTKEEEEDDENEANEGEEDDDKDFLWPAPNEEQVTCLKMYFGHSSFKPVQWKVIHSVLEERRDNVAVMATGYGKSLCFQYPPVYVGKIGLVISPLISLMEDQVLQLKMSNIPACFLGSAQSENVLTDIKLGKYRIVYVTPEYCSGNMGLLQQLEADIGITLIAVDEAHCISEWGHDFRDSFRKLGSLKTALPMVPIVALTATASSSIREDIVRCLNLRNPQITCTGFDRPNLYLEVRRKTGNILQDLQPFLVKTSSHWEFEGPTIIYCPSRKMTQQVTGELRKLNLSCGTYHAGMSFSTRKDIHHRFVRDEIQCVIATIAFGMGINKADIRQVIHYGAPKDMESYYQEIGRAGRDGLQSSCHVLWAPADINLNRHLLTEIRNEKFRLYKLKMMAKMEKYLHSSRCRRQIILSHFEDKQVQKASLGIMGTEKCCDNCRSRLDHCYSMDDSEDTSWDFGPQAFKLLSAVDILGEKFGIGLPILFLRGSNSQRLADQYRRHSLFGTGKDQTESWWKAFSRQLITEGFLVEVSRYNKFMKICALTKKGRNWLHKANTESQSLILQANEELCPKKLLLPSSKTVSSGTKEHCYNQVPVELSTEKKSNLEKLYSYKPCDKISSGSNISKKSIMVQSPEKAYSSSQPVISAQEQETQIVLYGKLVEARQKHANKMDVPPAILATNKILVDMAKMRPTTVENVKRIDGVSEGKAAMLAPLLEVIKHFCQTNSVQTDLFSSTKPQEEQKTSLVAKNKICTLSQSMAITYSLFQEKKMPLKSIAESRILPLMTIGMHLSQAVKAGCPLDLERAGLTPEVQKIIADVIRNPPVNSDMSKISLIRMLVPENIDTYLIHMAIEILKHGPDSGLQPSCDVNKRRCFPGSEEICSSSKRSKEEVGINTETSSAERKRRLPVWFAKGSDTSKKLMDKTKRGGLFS
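Kinetic red-fluorescence monitoring (525/598 nm) tracks WRN helicase activity after 100 nM fluorophore-quencher forked duplex and 2 mM ATP are added to 20 nM enzyme pretreated 15 min at room temperature with compound.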
TCR act: T cell receptor activation; Potency, µM (series often up to 9.22 µM), without a hit: top-dose activation of IL-2 secretion, actives largely listed as activators; 330,000 tested, under 10 active; primary human leukocytes, anti-CD3, IL-2 HTRF, 48 h; further: % of control where 0% means no effect
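Using a-CD3 beads without co-stimulation, primary human leukocytes were exposed to compounds for 48 hr. An HTRF IL-2 kit measured the cytokine, with europium-to-d2 energy transfer producing emission at 665nm upon 320nm excitation.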
PLK1 PBD inh: PLK1 (human) polo-box domain binding inhibition; Potency, µM, for inactives: max response, negative = inhibition, hits mostly inhibitors; actives 2.8% (n = 360,000); P53350; Plk1 PBD binding of FITC phosphopeptide, fluorescence polarization; further: potency means the concentration at half of the fitted maximal effect; series mostly up to about 57 µM; on the % scale 0 is the no-effect control and ±100 the full control effect; nearly all actives have a fitted effect of over 65% in size
TbPYK confirm: Trypanosoma brucei pyruvate kinase inhibition, cherry-pick confirmation. shares compounds with PLK1 PBD inh. recombinant TbPYK, Kinase-Glo ATP luminescence. Potency, µM (titrated, usually from 76.9 µM), without a hit: at the highest dose activity change, negative = inhibition, hits mostly inhibitors. actives 67% (n = 890). AID 720569; further: potency means the concentration at half of the fitted maximal effect; on the % scale 0 is the no-effect control and ±100 the full control effect; nearly all actives have a fitted effect of over 70% in size
TbPYK ADP-Glo: TbPYK inhibition, orthogonal confirmation; actives 62% (n = 890); AID 720584; Potency, µM (top dose mostly 76.9 µM), for inactives: top-dose activity change, negative = inhibition, most hits filed as inhibitors; recombinant TbPYK, ADP-Glo luminescence, 60 min; shares compounds with PLK1 PBD inh; further: potency means the concentration at half of the fitted maximal effect; on the % scale 0 is the no-effect control and ±100 the full control effect; nearly all actives have a fitted effect of over 75% in size
The depositor's hits bear a star; ? = inconclusive; . = no result shown; [ ] = another dose, or the depositor's remark. Unless noted, the call rests on the fitted dose curve; in most records, active means well fitted curve in the direction sought with a large enough effect; inconclusive means small, poorly fitted or top-dose-only effect, or another doubt; inactive means no such curve, though single readings can be large; an effect the other way counts as inactive or inconclusive.

SMILES | VDR inhibitor | FEN1 inh | PI5P4K alpha inh | WRN inhibitor | TCR act | PLK1 PBD inh | TbPYK confirm | TbPYK ADP-Glo
CCN(CC)c1ccc(NC(=O)Cn2cc3c(n2)CCC(C)C3)c(C)c1 (stereo unspecified) | 1% | -23% | 0 | 1% | 4% | 0% | 22µM* | ?
O=C(CSc1ccccn1)Nc1nc2ccccc2s1 | 3% | 11% | -2 | -27%[57.1 µM] | 10%[46.1 µM] | -1% | . | .
Cc1ccc(CNC(=O)C2CCN(S(=O)(=O)c3cccs3)CC2)o1 | ? | 0% | . | -17% | 1%[46.1 µM] | -16% | ? | ?
O=C(O)c1ccc2c(c1)C(=O)/C(=C/c1ccccc1)C2=O | ? | 40µM* | -56* | ? | 1%[46.1 µM] | 2.4µM* | 16µM* | 35µM*
O=C(CSc1cccc2cccnc12)N1CCCC1 | -17% | -14% | ? | -18% | -1% | 3µM* | ? | ?
CC1=C(C(N)=O)C(c2ccccc2[N+](=O)[O-])n2ncnc2N1 (stereo unspecified) | 25µM* | -4% | -4 | -2% | 3% | 8.4µM* | 25µM* | ?
COc1ccc(N=C(NN)c2ccc3ccccc3n2)cc1 | -27% | 3% | 1 | -5% | 13%[46.1 µM] | 12µM* | 13µM* | ?
Nc1ccc(O)c(-c2nc3ccccc3s2)c1 | -19% | -8% | ? | -16% | -1% | -29% | . | .
Cc1c(NC(=O)C(C)OC(=O)CNC(=O)c2ccc(C(C)(C)C)cc2)c(=O)n(-c2ccccc2)n1C (stereo unspecified) | 0% | -7% | 0 | -8% | 3% | 5% | . | .
O=C1C(=Cc2ccncc2)CCCc2ccccc21 | . | . | 0 | -4% | . | -9% | . | .
Nc1ncn(C2C[C@H](O)[C@@H](CO)O2)c(=O)n1 (stereo partly specified) | -4% | . | . | . | . | . | . | .
COc1cccc(NC(=O)Cn2c(=O)n(Cc3ccc4c(c3)OCO4)c(=O)c3oc4ccccc4c32)c1 | 5% | 1% | . | . | . | . | . | .
CCC(=O)NC(c1ccc(C)cc1)c1ccc2cccnc2c1O (stereo unspecified) | 14% | 13% | -9 | -4%[57.1 µM] | 2% | 6% | . | .
Cc1cc(F)ccc1NC(=O)CCS(=O)(=O)c1ccc2c(c1)NC(=O)CO2 | 8% | 2% | . | . | . | . | . | .
COc1ccc(Cl)cc1S(=O)(=O)N1CCN(Cc2cccc(F)c2)CC1 | 14% | -15% | . | . | . | . | . | .
CC1(C)S[C@@H]2C(C(=O)O)NC(=O)N2C1C(=O)O (stereo partly specified) | . | -10% | . | . | . | . | . | .
O=C(NCCCc1nc2ccccc2n1CCCCOc1ccccc1)C1CCCCC1 | -13% | -5% | . | . | . | . | . | .
N#C/C(=C\c1ccc(C(=O)O)cc1)c1ccccn1 | -9% | 0% | ? | -6% | -13% | -7% | ? | 2%
Cc1ccc(/C=C/C(=O)N2CC(C)CC(C)C2)o1 (stereo unspecified) | ? | -11% | ? | -30% | 3% | 27µM* | ? | 32µM*
O=C(Nc1ccc(N2CCOCC2)cc1N1CCOCC1)c1ccc([N+](=O)[O-])cc1 | -19% | 6% | 5 | -19% | -3% | -3% | . | .
CCCCc1nnc(SCc2cc(=O)c3cc(C(=O)OCC)ccc3[nH]2)n1C | -2% | -3% | . | . | . | . | . | .
CC(C)CN(C(=O)CN1CCN(c2ccc(O)cc2)CC1)c1c(N)n(CC(C)C)c(=O)[nH]c1=O | -9% | -3% | -12 | -8% | -8%[46.1 µM] | -11% | ? | ?
CC1(C)CC(=O)C(=Cc2cn(-c3ccccc3)nc2-c2ccccc2)C(=O)C1 | ? | 19% | -3 | -8% | -2% | 1.2µM* | 10µM* | ?
CCOc1ccc(Nc2cc(C)nc3nncn23)cc1 | 10% | -11% | . | . | . | . | . | .
N#Cc1c(-c2ccco2)nc(SCC(=O)Nc2cccc(Cl)c2)[nH]c1=O | -21% | -4% | . | ? | . | -7% | . | .
SMILES | VDR inhibitor | FEN1 inh | PI5P4K alpha inh | WRN inhibitor | TCR act | PLK1 PBD inh | TbPYK confirm | TbPYK ADP-Glo
COC(=O)CC[C@H](N)C(=O)O | -1% | . | . | . | . | . | . | .
COc1ccc(/C=C2/SC(=S)N(CCCC(=O)Nc3ccccc3C(=O)O)C2=O)cc1 | ? | -2% | ? | -17% | 8% | ? | . | .
Cc1ccc(S(=O)(=O)/N=C2/C=C(C3C(=O)CC(C)(C)CC3=O)C(=O)c3ccccc32)cc1 | ? | -16% | 6 | 17µM* | -1% | 7.5µM* | -26% | -24%
O=C(CSc1ccc(-c2ccco2)nn1)c1ccc(F)cc1 | ? | ? | -69* | 45µM* | 1%[46.1 µM] | ? | 25µM* | 32µM*
Cn1c(CNC(=O)CSc2n[nH]c(-c3ccccc3Cl)n2)nc2ccccc21 | 7% | -5% | . | . | . | . | . | .
Brc1ccc[n+](CCc2ccccc2)c1 | . | -18% | . | . | . | . | . | .
Cc1nnc(N=c2ssnc2Cl)o1 | ? | ? | -101* | 0% | 3% | 1.7µM* | 4.5µM* | 5µM*
COc1ccc(C(=O)CSc2nnc(-c3ccco3)c(-c3ccco3)n2)cc1 | -20% | ? | -57* | ? | 9% | 27µM* | 25µM* | 35µM*
Nc1ccc(/C=C/c2ccnc3ccccc23)cc1[N+](=O)[O-] | . | 6% | . | . | . | . | . | .
C[C@@H]1CCCCO[C@H](CN(C)Cc2ccc(Cl)c(Cl)c2)[C@@H](C)CN([C@H](C)CO)C(=O)c2cc(N(C)C)ccc2O1 | . | . | -4 | 1% | . | -2% | 6.3µM* | 6.3µM*
CC(C)(C)C(=O)Nc1ccc2nc(SCC(=O)N3CCCC3)sc2c1 | 11% | 1% | . | . | . | . | . | .
Cc1cc(NC(=O)CCNS(=O)(=O)c2cccc3nsnc23)ccc1Br | 1% | 1% | . | . | . | . | . | .
COc1ccc(C(=O)C[n+]2ccccc2Cl)cc1 | . | 15% | . | . | . | . | . | .
O=C(C1CCN(S(=O)(=O)c2ccc(Br)s2)CC1)N1CCN(c2cccc(C(F)(F)F)c2)CC1 | -2% | 1% | . | . | . | . | . | .
Cc1cc(C)cc(N2C(=O)C=CC2=O)c1 | 40µM* | -13% | ? | 20µM* | 2% | 3µM* | 10µM* | 14µM*
Cc1noc(NS(=O)(=O)c2ccc(NC(=O)c3ccc(Br)cc3)cc2)c1C | -10% | -13% | . | . | . | . | . | .

Screening results from PubChem BioAssay.
